Experimental data reported in ChEMBL document CHEMBL3988442, “University of Dundee, Small-Polar-MMV Screening Library” (2021).
For part of these data: Results with a measured potency or affinity are listed apart.

Legend:
Parameters in all cases: scale not given: direction of the effect not stated beside the values
[1] = target: Protein translocase subunit SecA (Escherichia coli (strain K12)) (UniProt P10408); test: Assay to Identify E. coli SecA ATPase Inhibitors; assay type: functional; settings: 30 µM
[2] = target: T1, Ubiquitin-activating enzyme e1, putative (Leishmania donovani (strain BPK282A1)) (UniProt E9BSI1); test: Leishmania donovani Ubiquitin Activating Enzyme (LdE1); assay type: functional; settings: 30 µM
T1 sequence (whole entry): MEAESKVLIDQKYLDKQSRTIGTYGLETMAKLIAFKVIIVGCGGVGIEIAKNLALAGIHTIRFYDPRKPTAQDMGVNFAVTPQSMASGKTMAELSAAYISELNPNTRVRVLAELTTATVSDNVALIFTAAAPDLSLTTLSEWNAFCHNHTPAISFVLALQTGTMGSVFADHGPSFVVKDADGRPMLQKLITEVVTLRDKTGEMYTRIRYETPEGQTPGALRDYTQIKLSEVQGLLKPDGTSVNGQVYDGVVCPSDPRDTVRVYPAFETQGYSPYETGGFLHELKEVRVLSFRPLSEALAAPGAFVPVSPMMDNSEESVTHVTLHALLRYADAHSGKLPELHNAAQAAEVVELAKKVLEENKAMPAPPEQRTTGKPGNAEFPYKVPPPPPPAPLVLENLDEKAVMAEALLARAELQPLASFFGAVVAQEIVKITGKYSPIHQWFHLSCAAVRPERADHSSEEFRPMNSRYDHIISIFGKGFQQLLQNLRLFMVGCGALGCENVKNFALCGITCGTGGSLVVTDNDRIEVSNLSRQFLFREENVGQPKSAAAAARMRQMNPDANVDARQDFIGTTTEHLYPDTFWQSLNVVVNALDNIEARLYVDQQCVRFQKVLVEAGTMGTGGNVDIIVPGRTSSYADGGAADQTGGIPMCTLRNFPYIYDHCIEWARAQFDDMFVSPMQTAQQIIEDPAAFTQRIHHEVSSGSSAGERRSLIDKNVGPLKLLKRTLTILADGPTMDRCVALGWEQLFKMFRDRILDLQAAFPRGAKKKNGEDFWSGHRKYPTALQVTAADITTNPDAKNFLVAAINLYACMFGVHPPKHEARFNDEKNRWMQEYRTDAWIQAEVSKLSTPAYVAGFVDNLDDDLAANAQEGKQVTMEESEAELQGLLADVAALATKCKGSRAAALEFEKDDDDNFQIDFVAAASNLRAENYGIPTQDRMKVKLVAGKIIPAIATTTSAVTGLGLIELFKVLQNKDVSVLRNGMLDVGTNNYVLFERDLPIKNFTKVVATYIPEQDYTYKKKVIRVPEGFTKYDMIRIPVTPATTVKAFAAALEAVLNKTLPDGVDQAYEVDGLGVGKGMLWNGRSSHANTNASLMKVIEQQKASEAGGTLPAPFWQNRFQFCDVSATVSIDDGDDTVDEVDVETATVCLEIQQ

[3] = target: Sialic acid-binding Ig-like lectin 9 (Homo sapiens) (UniProt Q9Y336); test: Hs-Siglec9 ALPHAscreen SOP 20170721; settings: 10 µM
Trypanosoma cruzi = test: Trypanosoma cruzi phosphomannomutase and mannose-1-phosphate guanylyltransferase assay; assay type: functional; settings: 10 µM
[4] = target: T2, Arginase-2, mitochondrial (Homo sapiens) (UniProt P78540); test: in vitro enzyme assay to detect the production of urea directly proportional to the activity of Arginase II; assay type: functional; settings: 33.3 µM; further: in the data most compounds retested in dose-response had high values
T2 sequence (whole entry): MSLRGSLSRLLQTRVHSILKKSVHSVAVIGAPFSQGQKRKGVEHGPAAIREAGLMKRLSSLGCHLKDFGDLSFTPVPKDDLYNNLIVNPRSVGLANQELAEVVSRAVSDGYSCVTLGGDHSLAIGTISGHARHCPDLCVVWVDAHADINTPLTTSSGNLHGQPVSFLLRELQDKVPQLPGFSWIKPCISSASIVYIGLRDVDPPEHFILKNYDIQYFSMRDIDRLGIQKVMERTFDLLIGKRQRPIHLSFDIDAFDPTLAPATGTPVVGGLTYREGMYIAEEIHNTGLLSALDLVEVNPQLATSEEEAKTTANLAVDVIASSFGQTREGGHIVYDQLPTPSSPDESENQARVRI

[5] = target: T3, Proteasome subunit beta (Trypanosoma cruzi) (UniProt O96673); test: Trypanosoma cruzi proteasome chymotrypsin-like activity (TcProtChymo) assay.; further: in the data most compounds retested in dose-response had high values; assay type: functional; settings: 9.37 µM
T3 sequence (whole entry): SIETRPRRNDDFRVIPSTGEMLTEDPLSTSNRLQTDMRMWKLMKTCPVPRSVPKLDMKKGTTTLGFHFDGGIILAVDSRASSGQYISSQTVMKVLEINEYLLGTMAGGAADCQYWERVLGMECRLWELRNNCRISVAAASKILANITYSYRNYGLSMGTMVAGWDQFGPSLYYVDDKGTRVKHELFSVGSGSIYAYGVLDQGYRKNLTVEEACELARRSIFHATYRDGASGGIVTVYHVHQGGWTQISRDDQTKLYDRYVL

Homo sapiens = species on record: Homo sapiens; test: To identify inhibition of the IFN signalling (Jak-Stat) pathway via expression of an eGFP reporter gene under the control of an IFN-stimulated response element (ISRE) containing MxA promoter.; assay type: functional; settings: 30 µM
[6] = target: T4, Tyrosyl-tRNA synthetase, putative (Trypanosoma cruzi (strain CL Brener)) (UniProt Q4DSP6); test: Trypanosoma cruzi tyrosyl tRNA synthetase (TcYRS) _High Tyrosine SOP; assay type: functional; settings: 30 µM; further: in the data most compounds retested in dose-response had high values
T4 sequence (whole entry): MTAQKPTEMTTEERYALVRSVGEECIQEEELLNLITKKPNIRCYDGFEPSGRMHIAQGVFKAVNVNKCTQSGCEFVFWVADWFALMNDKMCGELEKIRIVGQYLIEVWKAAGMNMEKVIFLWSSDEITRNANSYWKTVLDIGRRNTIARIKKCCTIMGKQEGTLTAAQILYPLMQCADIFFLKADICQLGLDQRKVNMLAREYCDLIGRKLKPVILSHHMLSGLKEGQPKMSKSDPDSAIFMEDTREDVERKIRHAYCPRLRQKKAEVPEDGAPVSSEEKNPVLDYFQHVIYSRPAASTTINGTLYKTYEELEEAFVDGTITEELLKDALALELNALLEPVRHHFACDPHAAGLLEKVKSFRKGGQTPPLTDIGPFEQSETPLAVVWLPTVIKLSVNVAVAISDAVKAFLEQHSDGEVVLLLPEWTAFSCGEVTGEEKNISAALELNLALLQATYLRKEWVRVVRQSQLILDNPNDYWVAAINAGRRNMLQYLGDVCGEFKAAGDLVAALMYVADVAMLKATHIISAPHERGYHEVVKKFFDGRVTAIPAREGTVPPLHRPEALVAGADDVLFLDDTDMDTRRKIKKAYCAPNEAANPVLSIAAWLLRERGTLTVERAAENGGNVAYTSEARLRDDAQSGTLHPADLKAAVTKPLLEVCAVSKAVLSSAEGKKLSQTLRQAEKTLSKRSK

[7] = target: T4, Tyrosyl-tRNA synthetase, putative (Trypanosoma cruzi (strain CL Brener)); test: Trypanosoma cruzi tyrosyl tRNA synthetase (TcYRS) SOP; assay type: functional; settings: 30 µM
[8] = target: Chromo domain-containing protein 1 (Saccharomyces cerevisiae (strain ATCC 204508 / S288c) (Baker's yeast)) (UniProt P32657); test: ScCHD-1 Enzyme Inhibition Assay; assay type: functional; settings: 30 µM; further: in the data most compounds retested in dose-response had high values
Sequence of Chromo domain-containing protein 1 (Saccharomyces cerevisiae (strain ATCC 204508 / S288c) (Baker's yeast)) (P32657 whole entry, the tested form may be a part): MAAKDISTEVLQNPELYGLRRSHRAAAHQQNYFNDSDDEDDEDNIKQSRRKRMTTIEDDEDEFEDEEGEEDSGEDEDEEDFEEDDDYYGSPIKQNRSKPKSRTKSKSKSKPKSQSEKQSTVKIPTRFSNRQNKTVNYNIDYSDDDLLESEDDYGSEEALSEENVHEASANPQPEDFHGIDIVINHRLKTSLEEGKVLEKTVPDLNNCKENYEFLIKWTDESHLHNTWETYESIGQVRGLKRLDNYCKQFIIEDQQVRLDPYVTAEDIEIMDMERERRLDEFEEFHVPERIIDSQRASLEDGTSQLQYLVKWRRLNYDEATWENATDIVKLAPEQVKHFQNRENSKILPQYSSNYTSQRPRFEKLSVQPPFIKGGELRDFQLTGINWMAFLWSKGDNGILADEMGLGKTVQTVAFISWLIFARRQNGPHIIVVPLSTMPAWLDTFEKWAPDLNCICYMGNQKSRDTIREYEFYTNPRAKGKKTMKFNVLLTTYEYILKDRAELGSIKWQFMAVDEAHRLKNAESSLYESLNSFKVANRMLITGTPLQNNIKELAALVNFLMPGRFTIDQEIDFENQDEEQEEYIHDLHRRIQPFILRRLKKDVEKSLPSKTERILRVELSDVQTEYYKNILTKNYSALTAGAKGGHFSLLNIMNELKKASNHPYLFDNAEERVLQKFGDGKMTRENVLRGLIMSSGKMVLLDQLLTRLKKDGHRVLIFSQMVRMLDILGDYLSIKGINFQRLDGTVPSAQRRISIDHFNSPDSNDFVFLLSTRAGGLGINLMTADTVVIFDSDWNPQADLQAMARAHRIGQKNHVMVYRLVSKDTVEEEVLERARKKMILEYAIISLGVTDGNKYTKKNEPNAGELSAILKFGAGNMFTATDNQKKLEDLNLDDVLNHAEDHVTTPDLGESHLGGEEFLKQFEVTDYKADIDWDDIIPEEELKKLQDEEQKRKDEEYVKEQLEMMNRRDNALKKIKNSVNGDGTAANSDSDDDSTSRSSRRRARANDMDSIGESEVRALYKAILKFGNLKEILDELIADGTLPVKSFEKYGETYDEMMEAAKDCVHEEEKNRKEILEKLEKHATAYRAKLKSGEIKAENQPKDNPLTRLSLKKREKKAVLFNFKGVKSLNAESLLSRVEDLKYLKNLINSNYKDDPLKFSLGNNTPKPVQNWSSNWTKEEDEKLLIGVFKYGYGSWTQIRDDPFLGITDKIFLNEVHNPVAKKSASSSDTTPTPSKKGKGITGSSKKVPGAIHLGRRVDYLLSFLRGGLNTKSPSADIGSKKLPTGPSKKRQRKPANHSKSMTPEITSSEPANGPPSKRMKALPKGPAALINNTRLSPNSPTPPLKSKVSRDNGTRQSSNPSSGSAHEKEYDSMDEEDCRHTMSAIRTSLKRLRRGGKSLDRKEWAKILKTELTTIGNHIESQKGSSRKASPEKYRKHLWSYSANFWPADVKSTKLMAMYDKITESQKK

Sequence of Sialic acid-binding Ig-like lectin 9 (Homo sapiens) (Q9Y336 whole entry): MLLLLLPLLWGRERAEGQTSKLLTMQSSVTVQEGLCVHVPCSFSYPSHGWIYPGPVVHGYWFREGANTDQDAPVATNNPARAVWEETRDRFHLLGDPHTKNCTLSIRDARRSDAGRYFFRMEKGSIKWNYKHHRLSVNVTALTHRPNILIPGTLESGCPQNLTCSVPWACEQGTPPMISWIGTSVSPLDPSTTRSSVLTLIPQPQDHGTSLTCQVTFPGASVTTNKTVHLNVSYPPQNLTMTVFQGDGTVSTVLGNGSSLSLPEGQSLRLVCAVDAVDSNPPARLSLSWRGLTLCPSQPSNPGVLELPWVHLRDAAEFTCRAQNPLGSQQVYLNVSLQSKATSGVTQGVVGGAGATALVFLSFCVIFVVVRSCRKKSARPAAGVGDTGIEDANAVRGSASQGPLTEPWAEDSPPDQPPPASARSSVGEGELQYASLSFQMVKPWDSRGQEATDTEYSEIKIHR
Sequence of Protein translocase subunit SecA (Escherichia coli (strain K12)) (P10408 whole entry): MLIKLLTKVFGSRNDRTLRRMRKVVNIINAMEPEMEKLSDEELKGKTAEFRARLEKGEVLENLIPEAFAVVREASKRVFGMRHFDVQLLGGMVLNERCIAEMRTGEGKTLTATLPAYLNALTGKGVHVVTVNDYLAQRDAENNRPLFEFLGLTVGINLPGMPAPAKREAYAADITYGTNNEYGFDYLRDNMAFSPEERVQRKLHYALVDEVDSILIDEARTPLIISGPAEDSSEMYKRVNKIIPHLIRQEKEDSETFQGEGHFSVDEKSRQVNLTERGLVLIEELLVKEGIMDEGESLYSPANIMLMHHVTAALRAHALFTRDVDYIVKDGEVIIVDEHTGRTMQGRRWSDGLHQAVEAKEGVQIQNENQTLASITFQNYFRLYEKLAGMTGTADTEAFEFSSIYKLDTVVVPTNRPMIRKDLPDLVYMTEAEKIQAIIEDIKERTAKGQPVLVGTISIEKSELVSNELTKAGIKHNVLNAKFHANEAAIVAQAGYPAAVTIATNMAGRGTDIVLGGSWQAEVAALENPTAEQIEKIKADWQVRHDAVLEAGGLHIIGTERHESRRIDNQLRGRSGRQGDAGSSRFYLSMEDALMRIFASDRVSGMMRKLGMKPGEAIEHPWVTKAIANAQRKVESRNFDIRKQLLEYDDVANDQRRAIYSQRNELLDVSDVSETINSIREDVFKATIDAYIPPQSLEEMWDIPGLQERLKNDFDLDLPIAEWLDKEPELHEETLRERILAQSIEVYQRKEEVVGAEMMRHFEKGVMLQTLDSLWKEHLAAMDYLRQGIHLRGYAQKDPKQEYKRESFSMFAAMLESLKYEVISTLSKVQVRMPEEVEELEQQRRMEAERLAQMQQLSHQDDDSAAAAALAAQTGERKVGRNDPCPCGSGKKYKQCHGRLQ

Row | Compound | Percent Effect [1] [%] | Percent Effect [2] [%] | Percent Effect [3] [%] | Percent Effect (Trypanosoma cruzi) [%] | Percent Effect [4] [%] | Percent Effect [5] [%] | Percent Effect (Homo sapiens) [%] | Percent Effect [6] [%] | Percent Effect [7] [%] | Percent Effect [8] [%]
1 | CC(C)N(Cc1cccc(F)c1)Cc1nc2c(cnn2C)c(=O)[nH]1 | -1.46 | 7.69 | 6.74 | 0.469 | 3.28 | 1.79 | 5.6 | 3.35 | 13.2 | -4.1
2 | Cc1ccc(NC(=O)C(C)N2CCCN(c3nccs3)CC2)c(C)c1 (stereo not given) | -1.1 | 15.4 | -3.51 | -1.41 | 4.51 | 14.1 | 8.08 | 2.39 | 6.02 | -0.819
3 | COCCN1CCCN(C(=O)NC(C)Cn2ccnc2)CC1 (stereo not given) | 0.718 | 13 | 12.5 | 0.56 | -4.71 | -0.702 | 8.17 | 0 | 18.8 | -5.5
4 | COc1cccc(CN2CCCC3(CCN(C(=O)[C@H]4CCCO4)C3)C2)c1 (stereo not given in full) | -5.07 | 3.9 | -0.211 | -0.75 | 3.65 | 4.55 | 0.637 | 12.6 | 15 | -10.7
5 | O=C(c1cc(C2CC2)[nH]n1)N1CCCC(n2cncn2)C1 (stereo not given) | -2.3 | 7.69 | -12.5 | 4.6 | 1.23 | 8.11 | -13.2 | 2.39 | 10.8 | -2.79
6 | CC(C)(C)n1ncc2c1NC(=O)CC2c1ccsc1 (stereo not given) | -1.95 | 2.7 | -2.29 | -7.47 | 5.94 | 13.2 | 15.1 | 4.79 | 9.76 | -1.82
7 | Cc1cc(C)n(C2CCCN(C(=O)c3c(C)c(C)n[nH]c3=O)C2)n1 (stereo not given) | -1.62 | 8 | 4.21 | -4.62 | 0.887 | 4.16 | 17.4 | 1.58 | 2.56 | -4.78
8 | CC(C)CN(Cc1nc2c(cnn2C)c(=O)[nH]1)C(C)C | -1.52 | 10.3 | -1.47 | 5.92 | 7.38 | -3.5 | -18.2 | 5.26 | 18.1 | 0.0184
9 | Cc1cc(-c2nn(C)c(Cl)c2CN2Cc3ccccc3C(O)C2)no1 (stereo not given) | -0.14 | 24.3 | 18.2 | 11.2 | 20.6 | 6.34 | 47.5 | 3.72 | 4.88 | -1.98
10 | O=C(O)c1cc(S(=O)(=O)N2CCOc3ccccc32)ccc1F | -6.51 | 10.3 | -10.2 | 5.54 | -0.82 | 10.8 | -4.8 | -0.478 | 18.1 | -3.79
11 | Cc1cc(C(=O)NCC(C)N2CCc3ccccc32)no1 (stereo not given) | 0.558 | 2.6 | 10.1 | 2.8 | -4.3 | 0.175 | 23.3 | 7.84 | 11.8 | -1.74
12 | CCc1[nH]ncc1C(=O)N1CCCC(n2ccnc2C(C)C)C1 (stereo not given) | -3.48 | 13.3 | 5.91 | 0 | 0.887 | 0.763 | 25.5 | 3.68 | 10.3 | -5.4
